Drawing on PubChem BioAssay (NCI), this text covers growth for 16 compounds.

Test systems include SK-MEL-2 melanoma; SN12C renal; UO-31 renal; TK-10 renal; ACHN renal; CAKI-1 renal; A498 renal; CCRF-CEM leukemia; MOLT-4 leukemia.
Experiment in all cases: NCI-60 one-dose screen, 48 h (100 = growth as untreated, 0 = no growth, -100 = all killed)
Holding throughout (conditions): 10 µM

The panel holds about 83,000 compounds, 20% with a hit somewhere; the sample as a whole holds those more often.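 In brief: 96-well plates, 48 h treatment, single concentration, percent growth endpoint.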 A number with no mark means an inactive call. Active and inactive are the calls of the source. Rule for the calls: active = growth percent below 10; inactive = the rest.

`Cn1cnc([N+](=O)[O-])c1/C=C1\Oc2ccc(Cl)cc2C1=O`: the growth with SK-MEL-2 melanoma was 82.2%; with SN12C renal, 98.9%; with UO-31 renal, 48.3%; in the test with TK-10 renal, 98.2%; in the test with ACHN renal it was 79.4%; with CAKI-1 renal it was 78.1%. Besides, the growth is 98.4% with A498 renal, 33.7% with CCRF-CEM leukemia and 49.3% in the test on MOLT-4 leukemia.

With `Cc1nc2scc(-c3ccc(Cl)cc3)n2c(=O)c1CCN1CCOCC1`, the growth in the test on SK-MEL-2 melanoma is 105%; in the test with SN12C renal it was 94%; in the test on UO-31 renal, 57.5%; in the test on TK-10 renal it was 142%; with ACHN renal, 89.4%; in the test on CAKI-1 renal, 84.6%. The values for the growth in the test with A498 renal, in the test with CCRF-CEM leukemia and in the test on MOLT-4 leukemia were 119%, 93.6% and 78.1%, respectively.

For `O=C1/C(=C/c2ccc(O)cc2)Cc2ccc(Cl)cc21`, the growth in the test with SK-MEL-2 melanoma was 93%; with SN12C renal, 77.8%; in the test with UO-31 renal, 45.2%; with TK-10 renal, 127%; with ACHN renal it was 80%; in the test on CAKI-1 renal, 68.3%. The results for the growth with A498 renal, in the test with CCRF-CEM leukemia and in the test with MOLT-4 leukemia were 121%, 67.7% and 70.3%, respectively.

Consider `COC(=O)C1(C(=O)OC)C2C(=O)C3C(C21)C3(C(=O)OC(C)(C)C)C(=O)OC(C)(C)C` (centres undefined), for which the growth in the test with SK-MEL-2 melanoma is 127%; in the test with SN12C renal, 107%; in the test with UO-31 renal, 85.4%; in the test on TK-10 renal, 128%; in the test with ACHN renal, 102%; with CAKI-1 renal, 90%. The values for the growth with A498 renal, with CCRF-CEM leukemia and in the test with MOLT-4 leukemia were 108%, 102% and 105%, respectively.

Turning to `Cn1c([N+](=O)[O-])cnc1C=C1C(=O)c2ccccc2C1=O`, the growth was 1.67% (active) in the test with SK-MEL-2 melanoma; 42.9% with SN12C renal; 20.7% in the test with UO-31 renal; 48.8% in the test with TK-10 renal; 37.4% with ACHN renal; 37.3% with CAKI-1 renal. Further, the figures for the growth in the test on A498 renal, with CCRF-CEM leukemia and with MOLT-4 leukemia were 70.1%, 18.4% and 21.8%, respectively.

For `CC(C)C(C)C(N)C(=O)O` (centres undefined), the growth with SK-MEL-2 melanoma is 101%; in the test with SN12C renal, 106%; in the test on UO-31 renal it was 85.6%; with TK-10 renal, 95.4%; in the test with ACHN renal, 99%; in the test with CAKI-1 renal, 99%. In addition, the growth was 109% in the test with A498 renal, 95.1% with CCRF-CEM leukemia and 93% in the test with MOLT-4 leukemia.

As to `COc1cc(C(c2c[nH]c3ccccc23)N2CCCC2)ccc1OCc1ccccc1` (centres undefined), the growth was 81.6% with SK-MEL-2 melanoma; 74.9% in the test with SN12C renal; 24.7% with UO-31 renal; 76.6% in the test on TK-10 renal; 73.2% in the test with ACHN renal; 53.3% in the test on CAKI-1 renal. Besides, the growth in the test on A498 renal was 71.6%; in the test with CCRF-CEM leukemia, 16.2%; in the test on MOLT-4 leukemia it was 26.1%.

Turning to `N#Cc1cnc2ccc(NCc3cnc[nH]3)cc2c1Nc1ccc(F)c(Cl)c1`, the growth was 32.5% with SK-MEL-2 melanoma; 46.5% in the test with SN12C renal; 51.5% in the test on UO-31 renal; 11.8% in the test on TK-10 renal; 24.6% with ACHN renal; 43.6% with CAKI-1 renal. Besides, the growth was 52.4% in the test on A498 renal, 71.3% in the test with CCRF-CEM leukemia and 79.6% in the test on MOLT-4 leukemia.

Consider `O=C(CCl)N1c2ccccc2Sc2ccc3ccccc3c21`, for which the growth in the test with SK-MEL-2 melanoma was -25.5% (active); with SN12C renal it was -49.1% (active); in the test on UO-31 renal, -89.8% (active); with TK-10 renal, -57.7% (active); with ACHN renal, -89.1% (active); with CAKI-1 renal, -52.8% (active). Further, the growth is -90.2% (active) in the test with A498 renal, -15.1% (active) with CCRF-CEM leukemia and -9.38% (active) with MOLT-4 leukemia.

As to `O=c1c2cccc3c(Nc4ccc(Br)cn4)ccc(c32)c2nc3ccccc3n12`, the growth in the test with SK-MEL-2 melanoma was 108%; in the test on SN12C renal it was 92.3%; in the test on UO-31 renal it was 52.1%; in the test with TK-10 renal it was 78.1%; with ACHN renal, 90.2%; in the test on CAKI-1 renal it was 83.9%. In addition, the growth in the test on A498 renal was 93.9%; in the test with CCRF-CEM leukemia, 97.9%; in the test with MOLT-4 leukemia it was 92.9%.

As to `C/C=C\COc1cc(C)c(Cl)cc1Cl`, the growth in the test on SK-MEL-2 melanoma was 120%; in the test with SN12C renal, 94.7%; in the test on UO-31 renal, 84.8%; with TK-10 renal, 125%; in the test on ACHN renal, 128%; with CAKI-1 renal, 98.8%. For the same compound, the growth is 101% in the test on A498 renal, 95% in the test on CCRF-CEM leukemia and 108% with MOLT-4 leukemia.

For `CC1=CC2OC34COC3CC(OC(=O)C(F)(F)F)C4(C)C2(C)CC1` (centres undefined), the growth with SK-MEL-2 melanoma is 104%; in the test with SN12C renal, 98.4%; with UO-31 renal, 99.5%; in the test with TK-10 renal, 101%; in the test on ACHN renal it was 98.4%; in the test with CAKI-1 renal it was 102%. Besides, the growth is 79.6% with A498 renal, 101% in the test with CCRF-CEM leukemia and 113% with MOLT-4 leukemia.

For the compound `O=[N+]([O-])c1ccc(-c2nc(Cl)c3c(n2)CCCC3)o1`, the growth with SK-MEL-2 melanoma is 102%; in the test with SN12C renal it was 42.5%; in the test on UO-31 renal it was 97.8%; in the test on TK-10 renal, 118%; in the test with ACHN renal it was 97.4%; in the test with CAKI-1 renal, -15.6% (active). For the same compound, the values for the growth in the test on A498 renal, in the test on CCRF-CEM leukemia and in the test with MOLT-4 leukemia were 84.3%, 86.8% and 92.8%, respectively.

In the case of `CCN1CCN(c2ccc(Nc3ncnc4c3nnn4CCc3cc(OC)cc(OC)c3)cc2)CC1`, the growth in the test on SK-MEL-2 melanoma is 110%; with SN12C renal, 93.7%; in the test on UO-31 renal it was 81.3%; with TK-10 renal, 114%; in the test on ACHN renal, 106%; with CAKI-1 renal it was 102%. For the same compound, the growth is 65.6% in the test on A498 renal, 86.4% with CCRF-CEM leukemia and 88.9% with MOLT-4 leukemia.

Regarding `CCOC(=O)c1c(C)n(-c2ccc(Cl)cc2)c2ccc(OC(=O)/C=C/c3ccccc3)cc12`, the growth was 64.2% in the test on SK-MEL-2 melanoma; 86.6% with SN12C renal; 83.1% in the test with UO-31 renal; 96% in the test on TK-10 renal; 98.7% in the test with ACHN renal; 103% with CAKI-1 renal. In addition, the growth was 68.7% in the test on A498 renal, 75.1% in the test on CCRF-CEM leukemia and 69.8% in the test with MOLT-4 leukemia.

Regarding `NC(N)=NS(=O)(=O)c1ccc(Nc2ccc3nnc(-c4ccncc4)n3n2)cc1`, the growth in the test with SK-MEL-2 melanoma was 131%; in the test with SN12C renal, 94.6%; with UO-31 renal, 78.6%; in the test with TK-10 renal, 112%; in the test with ACHN renal it was 101%; with CAKI-1 renal it was 106%. The figures for the growth in the test on A498 renal, in the test on CCRF-CEM leukemia and with MOLT-4 leukemia were 95.5%, 109% and 101%, respectively.
